Test [1] can be described thus: Caspase-3/7 induction in HepG2 cells by small molecules, qHTS assay (AID 1346978). Also: nearly all actives have a fitted effect of over 15% in size. The method, boiled down:
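Wild-type HepG2 cells, 2,000/well, settled 5 hr at 37 C and 5% CO2, then compound-treated for 17 hr; caspase-3/7 activity read by luminescent Caspase-Glo 3/7 after 30 min at room temperature.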
A general note: In qHTS, concentration-response curves come from the screen itself.

Test [2] is described as follows: Caspase-3/7 induction in CHO-K1 cells by small molecules, qHTS cell viability counter screen (AID 1346979). Also: nearly all actives have a fitted effect of over 35% in size. Also: potency is read from the fitted curve at half-maximal effect. The procedure, abridged:
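CHO-K1 wt, 1,500 cells/well; 5hr pre-incubation 37C/5% CO2; compound pin transfer (DMSO); 16hr exposure; CellTiter-Fluor added, 1hr, fluorescence read.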

Test [3] in a line: Caspase-3/7 induction in CHO-K1 cells by small molecules, qHTS assay (AID 1346980). Also: nearly all actives have a fitted effect of over 15% in size. The method, boiled down: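 Wild-type CHO-K1 cells exposed to compounds for 17hr at 37 C, 5% CO2. Caspase-3/7 activity then measured by Caspase-Glo 3/7 luminescence after 30min at room temperature.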
A short description of test [4]: Caspase-3/7 induction in HepG2 cells by small molecules, qHTS cell viability counter screen (AID 1346981). Also: nearly all actives have a fitted effect of over 30% in size. Also: potency is read from the fitted curve at half-maximal effect. The method, boiled down:
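Steps: seed 2,000 HepG2 cells per well; incubate 5 hr at 37 C; pin-add compounds in DMSO; incubate 16 hr; add CellTiter-Fluor; after 1 hr at 37 C and 5% CO2, read fluorescence.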

The target in test [5] is Nuclear receptor subfamily 1 group I member 2 (Homo sapiens) (UniProt O75469). Nature of the test: Human pregnane X receptor (PXR) small molecule agonists, qHTS assay (AID 1346982). Also: nearly all actives have a fitted effect of over 35% in size. Also: potency is read from the fitted curve at half-maximal effect. The procedure, abridged: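 Agonist mode qHTS: PXR-Luc HepG2 cells plated 5 hr before DMSO-dissolved compounds were pinned in, cultured 24 hr at 37 C, 5% CO2; ONE-Glo luminescence readout.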
Sequence of Nuclear receptor subfamily 1 group I member 2 (Homo sapiens) (O75469 whole entry, looked up): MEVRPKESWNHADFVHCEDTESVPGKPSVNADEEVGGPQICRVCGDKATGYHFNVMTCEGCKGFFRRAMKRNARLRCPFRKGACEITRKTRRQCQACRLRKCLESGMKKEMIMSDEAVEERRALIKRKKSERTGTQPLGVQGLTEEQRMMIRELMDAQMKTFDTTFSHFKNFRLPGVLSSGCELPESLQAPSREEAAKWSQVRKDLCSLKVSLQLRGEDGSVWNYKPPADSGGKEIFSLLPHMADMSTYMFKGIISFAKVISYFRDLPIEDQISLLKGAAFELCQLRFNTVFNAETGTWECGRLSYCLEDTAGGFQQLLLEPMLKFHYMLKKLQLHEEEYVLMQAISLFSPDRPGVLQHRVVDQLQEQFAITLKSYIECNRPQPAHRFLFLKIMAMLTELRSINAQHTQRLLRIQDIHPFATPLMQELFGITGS
Test [6] concerns the target Acetylcholinesterase (Homo sapiens) (UniProt P22303). Nature of the test: Acetylcholinesterase (AChE) small molecule antagonists: colormetric cell-based qHTS assay (AID 1347395; calls by dose curve; also: nearly all actives have a fitted effect of over 30% in size). The procedure, abridged:
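SH-SY5Y cells; cpd 30 min 37 C; + DTNB/acetylthiocholine, 90 min 37 C; colorimetric thiocholine read; qHTS.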

Test [7] has the same target. Description: Acetylcholinesterase (AChE) small molecule antagonists: enzyme-based qHTS assay (AID 1347397; calls by dose curve; also: nearly all actives have a fitted effect of over 55% in size). The note with it: Potency: AChE enzyme activity inhibition. The procedure, abridged:
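Recombinant human AChE (50 mU/mL) preincubated with compound 30 min at room temperature; acetylthiocholine plus DTNB then added, and thiocholine formation read colorimetrically after 10 min at room temperature. DMSO served as vehicle control.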

Test [8] shares this target. Nature of the test: Acetylcholinesterase (AChE) small molecule antagonists: fluorescence cell-based qHTS assay (AID 1347398; calls by dose curve; also: nearly all actives have a fitted effect of over 50% in size). The note with it: Potency: AChE activity. The procedure, abridged:
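SH-SY5Y cells (2000/well), attached overnight, incubated with compound 30 min at 37 C. Acetylthiocholine plus Thiolite Green then added for 40 min at room temperature. Thiocholine fluorescence (Ex/Em 490/520 nm) reports cellular AChE activity.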

Test [9] shares this target. Nature of the test: Acetylcholinesterase (AChE) small molecule antagonists: enzyme-based qHTS assay with human liver microsomes (AID 1347399; calls by dose curve; also: nearly all actives have a fitted effect of over 60% in size). To be noted: Potency: qHTS inhibition. The procedure, abridged: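 Recombinant human AChE (50 mU/mL in the enzyme mix) and human liver microsomes (0.25 mg/mL final) were preincubated with compound and NADPH (0.25 mg/mL final) for 30 min at 37 C. Acetylthiocholine/DTNB was then added; thiocholine was read colorimetrically after 10 min at room temperature.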

Test [10] deals with Cytochrome P450 2C9 (Homo sapiens) (UniProt P11712). Nature of the test: Cytochrome P450 Family 2 Subfamily C Member 9 (CYP2C9) small molecule antagonists: luciferase reporter qHTS assay (AID 1671198). Also: nearly all actives have a fitted effect of over 50% in size. Also: potency is read from the fitted curve at half-maximal effect. The method, boiled down: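 P450-Glo proluciferin substrate with CYP2C9 enzyme; 10 min RT preincubation, then NADPH regeneration 1 h at 37C; luciferin detection reagent 20 min RT, luminescence in relative luminescence units.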
Sequence of Cytochrome P450 2C9 (Homo sapiens) (P11712 whole entry, looked up): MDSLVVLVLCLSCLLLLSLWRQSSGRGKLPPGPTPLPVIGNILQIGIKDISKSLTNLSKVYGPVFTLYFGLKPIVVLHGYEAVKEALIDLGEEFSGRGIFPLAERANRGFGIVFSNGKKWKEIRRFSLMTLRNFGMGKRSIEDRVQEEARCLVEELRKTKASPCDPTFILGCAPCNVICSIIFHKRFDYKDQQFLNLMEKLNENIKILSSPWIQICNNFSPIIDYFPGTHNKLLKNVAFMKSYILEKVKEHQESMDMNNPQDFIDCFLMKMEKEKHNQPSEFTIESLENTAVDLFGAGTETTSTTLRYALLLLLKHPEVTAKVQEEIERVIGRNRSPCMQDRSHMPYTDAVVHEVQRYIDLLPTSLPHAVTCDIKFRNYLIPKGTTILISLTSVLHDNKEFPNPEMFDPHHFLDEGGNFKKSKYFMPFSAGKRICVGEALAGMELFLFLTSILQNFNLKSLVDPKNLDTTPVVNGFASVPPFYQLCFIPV
(In general: Reporter assays use an easily measured gene product as a stand-in for the process of interest.)

The target in test [11] is Voltage-gated inwardly rectifying potassium channel KCNH2 (Homo sapiens) (UniProt Q12809). Description: Human Ether-a-go-go-Related Gene (hERG) channel small molecule antagonists: fluorescence cell-based qHTS assay (AID 1671200). Also: nearly all actives have a fitted effect of over 50% in size. Also: potency is read from the fitted curve at half-maximal effect. The procedure, abridged: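 Read-out: thallium influx as a surrogate for potassium, tracked as fluorescence (480 nm ex/540 nm em) every second for 2 min after Stimulus Buffer addition in dye-loaded hERG-U2OS cells.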
Sequence of Voltage-gated inwardly rectifying potassium channel KCNH2 (Homo sapiens) (Q12809 whole entry, looked up): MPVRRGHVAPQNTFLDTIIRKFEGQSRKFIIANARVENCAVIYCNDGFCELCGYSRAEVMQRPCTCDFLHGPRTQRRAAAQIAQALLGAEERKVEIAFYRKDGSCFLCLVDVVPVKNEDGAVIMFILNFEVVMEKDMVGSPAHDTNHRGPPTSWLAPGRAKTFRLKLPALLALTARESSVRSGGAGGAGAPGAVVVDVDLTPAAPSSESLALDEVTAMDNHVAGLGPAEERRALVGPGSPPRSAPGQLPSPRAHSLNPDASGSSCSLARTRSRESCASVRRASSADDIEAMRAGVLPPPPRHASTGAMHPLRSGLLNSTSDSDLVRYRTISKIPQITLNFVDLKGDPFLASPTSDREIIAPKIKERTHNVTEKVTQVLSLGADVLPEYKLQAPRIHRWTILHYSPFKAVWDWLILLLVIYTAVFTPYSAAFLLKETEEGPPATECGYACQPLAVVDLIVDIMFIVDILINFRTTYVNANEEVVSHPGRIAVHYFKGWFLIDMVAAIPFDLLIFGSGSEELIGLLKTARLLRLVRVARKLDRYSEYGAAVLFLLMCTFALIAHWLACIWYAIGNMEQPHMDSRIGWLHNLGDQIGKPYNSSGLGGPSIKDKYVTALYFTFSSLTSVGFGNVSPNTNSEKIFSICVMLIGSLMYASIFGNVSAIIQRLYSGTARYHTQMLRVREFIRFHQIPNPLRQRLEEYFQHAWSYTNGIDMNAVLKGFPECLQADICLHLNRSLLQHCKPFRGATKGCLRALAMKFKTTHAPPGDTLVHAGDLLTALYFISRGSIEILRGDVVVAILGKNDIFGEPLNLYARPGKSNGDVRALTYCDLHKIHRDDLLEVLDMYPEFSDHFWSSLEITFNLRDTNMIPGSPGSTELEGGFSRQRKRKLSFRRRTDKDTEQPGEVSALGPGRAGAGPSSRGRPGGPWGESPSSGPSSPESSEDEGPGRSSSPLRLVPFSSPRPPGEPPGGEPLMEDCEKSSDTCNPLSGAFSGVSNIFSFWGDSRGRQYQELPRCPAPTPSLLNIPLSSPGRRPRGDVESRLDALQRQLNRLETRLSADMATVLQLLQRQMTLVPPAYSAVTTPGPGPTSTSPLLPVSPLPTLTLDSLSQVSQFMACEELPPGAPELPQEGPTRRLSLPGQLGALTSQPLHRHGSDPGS

Test [12] has as its target Cytochrome P450 3A4 (Homo sapiens) (UniProt P08684). Description: Cytochrome P450 Family 3 Subfamily A Member 4 (CYP3A4) small molecule antagonists: luciferase reporter qHTS assay (AID 1671201). Also: nearly all actives have a fitted effect of over 50% in size. Also: potency is read from the fitted curve at half-maximal effect. The method, boiled down: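 Luminescent readout (RLU) proportional to CYP3A4 activity, from luciferin generated off a proluciferin substrate. Enzyme–substrate mix plus compound 10 min at room temp, NADPH regeneration 1 h, detection reagent 20 min.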

The target of test [13] is Cytochrome P450 2C19 (Homo sapiens) (UniProt P33261). Description: Cytochrome P450 Family 2 Subfamily C Member 19 (CYP2C19) small molecule antagonists: luciferase reporter qHTS assay (AID 1671197). Also: nearly all actives have a fitted effect of over 65% in size. Also: potency is read from the fitted curve at half-maximal effect. The method, boiled down:
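Compounds were tested on CYP2C19 activity via proluciferin conversion to luciferin. The 37C, 1 h reaction followed NADPH addition; detection reagent stopped it.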

The target in test [14] is Cytochrome P450 1A2 (Homo sapiens) (UniProt P05177). Description: Cytochrome P450 Family 1 Subfamily A Member 2 (CYP1A2) small molecule antagonists: luciferase reporter qHTS assay (AID 1671199). Also: nearly all actives have a fitted effect of over 50% in size. Also: potency is read from the fitted curve at half-maximal effect. The procedure, abridged: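 Inhibition of CYP1A2 conversion of proluciferin to luciferin, detected by luminescence. Reaction run 1 h at room temperature with NADPH regeneration after brief compound preincubation.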
Sequence of Cytochrome P450 1A2 (Homo sapiens) (P05177 whole entry, looked up): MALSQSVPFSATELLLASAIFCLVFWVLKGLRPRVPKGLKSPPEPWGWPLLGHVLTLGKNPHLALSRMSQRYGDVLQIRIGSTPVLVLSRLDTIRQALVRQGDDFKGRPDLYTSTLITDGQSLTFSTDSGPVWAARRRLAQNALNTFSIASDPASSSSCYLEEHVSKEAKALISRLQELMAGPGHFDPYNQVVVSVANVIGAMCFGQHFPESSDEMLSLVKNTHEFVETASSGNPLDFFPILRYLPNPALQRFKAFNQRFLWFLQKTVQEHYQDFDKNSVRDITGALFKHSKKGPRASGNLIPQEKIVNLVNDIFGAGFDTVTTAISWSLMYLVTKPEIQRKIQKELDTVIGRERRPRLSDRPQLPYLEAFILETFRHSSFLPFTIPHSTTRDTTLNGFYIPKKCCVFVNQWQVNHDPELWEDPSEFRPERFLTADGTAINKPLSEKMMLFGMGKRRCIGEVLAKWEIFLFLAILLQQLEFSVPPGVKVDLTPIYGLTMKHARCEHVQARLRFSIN

Test [15] deals with Cytochrome P450 2D6 (Homo sapiens) (UniProt P10635). Nature of the test: Cytochrome P450 Family 2 Subfamily D Member 6 (CYP2D6) small molecule antagonists: luciferase reporter qHTS assay (AID 1671196). Also: nearly all actives have a fitted effect of over 50% in size. Also: potency is read from the fitted curve at half-maximal effect. The procedure, abridged: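 P450-Glo format: CYP2D6 converts a proluciferin substrate to luciferin in an NADPH-driven reaction lasting 1 h at room temperature. Light output, proportional to CYP2D6 activity, reflects interference by test chemicals.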
Sequence of Cytochrome P450 2D6 (Homo sapiens) (P10635 whole entry, looked up): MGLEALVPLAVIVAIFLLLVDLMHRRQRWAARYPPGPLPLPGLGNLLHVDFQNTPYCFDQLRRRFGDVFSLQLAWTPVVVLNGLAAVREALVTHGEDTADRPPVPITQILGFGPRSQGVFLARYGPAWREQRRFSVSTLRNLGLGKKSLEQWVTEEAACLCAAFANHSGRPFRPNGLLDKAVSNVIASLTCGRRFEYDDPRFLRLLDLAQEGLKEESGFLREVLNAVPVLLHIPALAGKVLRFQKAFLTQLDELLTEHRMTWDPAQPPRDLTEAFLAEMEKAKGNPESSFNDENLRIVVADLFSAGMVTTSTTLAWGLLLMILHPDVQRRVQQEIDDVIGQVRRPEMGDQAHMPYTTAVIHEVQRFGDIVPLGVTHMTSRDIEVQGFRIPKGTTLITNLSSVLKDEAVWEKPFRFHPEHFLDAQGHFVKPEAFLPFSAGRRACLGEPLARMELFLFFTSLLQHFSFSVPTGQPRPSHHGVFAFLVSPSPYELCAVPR

Several values for one entry are separate records, joined by “and”; a condition that tells them apart may be missing. Equal entries are not always repeated. Results filed as inconclusive are left out. Activity calls are given as the source filed them. Unless noted, calls follow the shape of the dose curve; as a rule, active = well fitted curve in the direction sought with a large enough effect in the repeat runs; inconclusive = weak or mixed curves; inactive = no such curve, though single readings can be large; an effect the other way counts as inactive or inconclusive.

The record followed here is PubChem BioAssay (Tox21).

Sequence of Cytochrome P450 2C19 (Homo sapiens) (P33261 whole entry, looked up): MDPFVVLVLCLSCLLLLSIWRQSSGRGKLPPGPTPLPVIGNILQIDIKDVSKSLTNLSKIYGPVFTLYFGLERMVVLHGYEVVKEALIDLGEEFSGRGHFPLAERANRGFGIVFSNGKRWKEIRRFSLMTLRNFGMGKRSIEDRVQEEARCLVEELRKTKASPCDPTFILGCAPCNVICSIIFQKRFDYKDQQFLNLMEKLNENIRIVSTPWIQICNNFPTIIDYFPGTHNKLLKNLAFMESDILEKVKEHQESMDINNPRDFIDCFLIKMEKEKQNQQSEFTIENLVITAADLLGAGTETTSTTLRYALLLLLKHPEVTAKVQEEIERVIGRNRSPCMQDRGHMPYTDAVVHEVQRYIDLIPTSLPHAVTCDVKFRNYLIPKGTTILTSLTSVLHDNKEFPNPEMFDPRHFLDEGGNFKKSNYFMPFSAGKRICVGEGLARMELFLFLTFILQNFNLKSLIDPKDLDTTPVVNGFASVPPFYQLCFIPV
Sequence of Acetylcholinesterase (Homo sapiens) (P22303 whole entry, looked up): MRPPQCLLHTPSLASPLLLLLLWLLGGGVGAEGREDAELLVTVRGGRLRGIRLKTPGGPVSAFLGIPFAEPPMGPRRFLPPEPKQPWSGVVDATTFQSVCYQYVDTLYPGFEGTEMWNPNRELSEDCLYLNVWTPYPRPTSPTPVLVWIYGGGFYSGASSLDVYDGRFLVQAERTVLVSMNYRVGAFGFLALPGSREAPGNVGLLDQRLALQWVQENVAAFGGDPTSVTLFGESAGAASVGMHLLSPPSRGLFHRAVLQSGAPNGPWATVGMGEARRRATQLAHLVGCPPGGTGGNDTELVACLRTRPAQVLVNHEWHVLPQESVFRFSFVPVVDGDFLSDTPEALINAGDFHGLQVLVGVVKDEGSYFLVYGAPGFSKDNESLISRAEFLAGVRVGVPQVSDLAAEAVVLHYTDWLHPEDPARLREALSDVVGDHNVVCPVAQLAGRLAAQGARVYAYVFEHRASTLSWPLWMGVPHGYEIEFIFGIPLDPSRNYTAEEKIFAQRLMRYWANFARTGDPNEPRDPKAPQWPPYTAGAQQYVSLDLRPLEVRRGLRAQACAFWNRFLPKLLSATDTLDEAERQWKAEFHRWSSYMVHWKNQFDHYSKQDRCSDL
Sequence of Cytochrome P450 3A4 (Homo sapiens) (P08684 whole entry, looked up): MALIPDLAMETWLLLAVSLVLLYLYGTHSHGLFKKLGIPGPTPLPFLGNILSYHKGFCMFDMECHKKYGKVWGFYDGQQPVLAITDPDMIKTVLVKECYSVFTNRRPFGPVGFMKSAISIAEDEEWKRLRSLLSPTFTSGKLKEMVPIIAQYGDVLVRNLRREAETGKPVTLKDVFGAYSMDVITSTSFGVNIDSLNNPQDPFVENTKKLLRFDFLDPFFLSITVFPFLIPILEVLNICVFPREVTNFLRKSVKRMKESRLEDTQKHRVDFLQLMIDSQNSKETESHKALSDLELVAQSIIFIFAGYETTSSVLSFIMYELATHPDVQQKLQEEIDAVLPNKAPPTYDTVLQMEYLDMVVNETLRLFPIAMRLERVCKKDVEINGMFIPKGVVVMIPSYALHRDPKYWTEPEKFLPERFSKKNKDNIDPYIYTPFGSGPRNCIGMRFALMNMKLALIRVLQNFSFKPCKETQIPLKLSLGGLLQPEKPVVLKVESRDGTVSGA

As for `O=[N+]([O-])c1ccccc1CCl`, the Potency result in test [1], in test [2], in test [3], in [4], in test [6] and in test [7] was “inactive” throughout. Besides, the Potency entry in [8], in test [9], in [10], in [11] and in test [12] was “inactive” throughout. Moreover, in test [5], the Potency is 0.0039 µM (active).

As to `CCC(Br)(CC)C(=O)NC(N)=O`, the Potency result in test [1], in test [2], in [3], in test [4], in test [5] and in [6] was “inactive” each time. In addition, the Potency result in [7], in test [8], in test [9], in test [13], in test [10] and in test [14] was “inactive” throughout. The Potency result in [11] and in test [12] was “inactive” in each case.

Regarding `CCc1ccc(C(=O)NN(C(=O)c2cc(C)cc(C)c2)C(C)(C)C)cc1`, the Potency result in test [1], in test [3], in test [5], in test [7], in test [8] and in test [9] was “inactive” throughout. For the same compound, the Potency entry in test [15], in test [14] and in [11] was “inactive” each time. The Potency in test [2] is 27.3 µM (active); in test [4], 9.69 µM (active); in test [13], 5.03 µM (active); in [10], 11.2 µM (active); in test [12], 5.03 µM (active).

Consider `[CH3][Sn]([CH3])([Cl])[Cl]`, for which the Potency entry in test [1], in test [3], in [4], in test [5], in [7] and in test [8] was “inactive” each time. Further, the Potency result in test [9], in test [15], in test [13], in test [10], in test [14] and in [11] was “inactive” in each case. Also, the Potency entry in [12] is “inactive”. Further, in [2], the Potency is 31.1 µM (active) and 54.5 µM (active).

With `CCOP(=S)(Oc1ccc([N+](=O)[O-])cc1)c1ccccc1` (configuration not stated), the Potency result in test [1], in test [2], in test [3], in test [4], in test [5] and in test [6] was “inactive” each time. Also, the Potency entry in [7] and in test [8] was “inactive” each time. For the same compound, the Potency in test [13] was 0.159 µM (active); in test [10] it was 0.564 µM (active); in test [14], 5.64 µM (active); in test [11], 0.616 µM (active); in test [12] it was 1.59 µM (active).

For `c1ccc(C2CC2)c(OCC2=NCCN2)c1`, the Potency result in [1], in [2], in test [3], in [4], in test [5] and in test [7] was “inactive” each time. The Potency result in test [8], in [9], in test [13], in test [10], in test [11] and in test [12] was “inactive” throughout. In addition, in test [15], the Potency is 4.36 µM (active).

Take `COC(=O)C(C)N(C(=O)Cc1ccccc1)c1c(C)cccc1C` (configuration not stated): the Potency result in test [1], in [2], in [3], in [4], in [6] and in [7] was “inactive” throughout. Further, the Potency result in [8], in test [9], in test [14], in test [11] and in test [12] was “inactive” each time. For the same compound, the Potency is 10.9 µM (active) in test [5], 3.56 µM (active) in test [13] and 22.4 µM (active) in [10].

Turning to `Cc1cc(=O)[nH]o1`, the Potency entry in test [1], in [2], in [3], in [4], in test [5] and in [7] was “inactive” throughout. Further, the Potency entry in test [8], in test [9], in test [15], in [14], in test [11] and in test [12] was “inactive” in each case. Also, the Potency in test [10] is 110 µM (active).
